# From ChEMBL document CHEMBL3988442, “University of Dundee, Small-Polar-MMV Screening Library” (2021)
# Among all 69,000 compounds or so, about 1,000 (1.4%) showed an effect of 50% or more. The entries come from a sample that favours strong results as a whole.
# Test system: Leishmania donovani
# Assay: Leishmania intramacrophage assay
# Type: functional, organism-based
# Parameters: scale not given: in the data most compounds retested in dose-response had high values
smiles,measurement,setting,value
CCc1nc2c(NCC3COc4c(cccc4OC)C3)ncnc2o1 (stereo not drawn),Percent Effect,"30.3 µM, […]",45.88%
Cc1nc(CN2CCCC(NCCOc3ccccc3)C2)no1 (stereo not drawn),Percent Effect,"30 µM, 30.03 µM",33.1%
Cn1cc(C2CC(=O)NC23CCN(C(=O)Cc2ccccn2)CC3)cn1.O=C(O)C(F)(F)F (stereo not drawn),Percent Effect,"30.3 µM, […]",2.376%
O=C(CO)N1CCC(c2ccnc(Nc3cc(C(F)(F)F)ccn3)n2)C1 (stereo not drawn),Percent Effect,"30.3 µM, […]",30.85%
Cc1ccccc1C(CNc1ncnc2c1CCNCC2)N(C)C (stereo not drawn),Percent Effect,"30.3 µM, […]",-7.029%
CCc1c(C)sc2c1c(N)nc(=O)n2CCCN(C)C,Percent Effect,"30.3 µM, […]",34.84%
CCO[C@@H]1CO[C@@]2(CCCN(C(=O)c3ccc(OC)c(F)c3)C2)C1,Percent Effect,"30 µM, 30.03 µM",6.334%
CO[C@@H]1CO[C@@]2(CCCN(Cc3nc(C)cs3)C2)C1.O=C(O)C(F)(F)F,Percent Effect,"30.3 µM, […]",100.6%
Cc1cnc(C(=O)N2CCCC3(CCN(c4cnn(C)c4)C3=O)C2)cn1 (stereo not drawn),Percent Effect,"30.3 µM, […]",-31.28%
O=C(NC1CCOCC1)c1cccc(C2CCCNC2)c1 (stereo not drawn),Percent Effect,"30.3 µM, […]",-13.02%
CCCOC(C)C(=O)NCc1cc2n(n1)CCCN(C1CCCCC1)C2 (stereo not drawn),Percent Effect,"30.3 µM, […]",20.03%
CCOCC1CN(C(=O)Cc2ccsc2)Cc2ccnn2C1.O=C(O)C(F)(F)F (stereo not drawn),Percent Effect,"30.3 µM, […]",51.92%
COc1cccc(CN(C)C(=O)c2ccc(NC(C)=O)s2)c1OC,Percent Effect,"30.3 µM, […]",52.82%
Cc1ccccc1CC1(C(=O)O)CCCN(c2ncnc3[nH]ccc23)C1 (stereo not drawn),Percent Effect,"30.3 µM, […]",-3.526%
Cc1c(C)n(Cc2ccncc2)c2nc3c(c(N)c12)CCCCCC3,Percent Effect,"30.3 µM, […]",6.52%
Cc1nccn1CCN(C)c1nc(-c2cccnc2)nc2c1CCNC2,Percent Effect,"30.3 µM, […]",20.05%
O=C(NCCc1cccs1)[C@H]1CO[C@H]2CCN(CC3CC3)C[C@H]2C1.O=C(O)C(F)(F)F,Percent Effect,"30.3 µM, […]",18.2%
O=C(c1cnn2c1OCCC2)N1CCC(Cc2ccccc2)CC1,Percent Effect,"30.3 µM, […]",-34.88%
CCc1cc(N2CCC(NCCc3ccccc3F)CC2)nc(C)n1,Percent Effect,"30.3 µM, […]",63.92%
Cc1ccc(C)c(CSc2nnc(C(N)C(C)C)o2)c1.Cl (stereo not drawn),Percent Effect,"30.3 µM, […]",-13.85%
Cc1nc(N(C)C)nc(-c2cccc(-c3ccn(CCCF)n3)c2)c1C,Percent Effect,"30.3 µM, […]",-3.93%
CN[C@@H](CO)C(=O)NCc1cc2n(n1)CCCN(C1CCCCC1)C2,Percent Effect,"30.3 µM, […]",3.405%
COc1ccnc(N2CCN(C(=O)c3csc(C4CC4)n3)CC2)n1,Percent Effect,"30 µM, 30.03 µM",15.31%
Cc1ccc(C(=O)NCCS(=O)(=O)N2CCSCC2)o1,Percent Effect,"30.3 µM, […]",-11.12%
O=C(Nc1cccc(N2CCN(CC3CC3)CC2)c1)C1CCCO1 (stereo not drawn),Percent Effect,"30.3 µM, […]",25.21%
O=C(O)C(F)(F)F.O=C1CC2(CCCCN2CC2CC2)CN1c1ccccc1 (stereo not drawn),Percent Effect,"30.3 µM, […]",20.41%
Cc1nc(-c2cccc(N3CCC(N[C@@H]4CCOC4)CC3)c2)cs1,Percent Effect,"30.3 µM, […]",-5.486%
O=C(O)C(F)(F)F.O=C(c1ccccc1)N1CCCC2(CCN2Cc2cccc(F)c2)C1 (stereo not drawn),Percent Effect,"30.3 µM, […]",54.88%
COCCn1cc(C(=O)N2CCCC2c2ccncc2)c2ccccc21 (stereo not drawn),Percent Effect,"30.3 µM, […]",-8.376%
Nc1nnc(CCCNC(=O)c2ccc(C3CCCNC3)cc2)s1 (stereo not drawn),Percent Effect,"30.3 µM, […]",51.22%
O=C(Nc1cccc(N2CCN(CC3CC3)CC2)c1)N1CCCC1,Percent Effect,"30.3 µM, […]",55.96%
CSCC1CCN(C(=O)c2ccccc2NCc2cccnc2)C1 (stereo not drawn),Percent Effect,"30.3 µM, […]",-38.07%
COc1cccc(CN2CCCC3(CCN(C(=O)[C@H]4CCCO4)C3)C2)c1 (stereo partly drawn),Percent Effect,"30 µM, 30.03 µM",29.96%
CC(=O)Nc1nc(CNc2ccccc2CCC(F)(F)F)cs1,Percent Effect,"30.3 µM, […]",-4.538%
Cc1cc2nc(C(C)C)cc(N3CCC(O)CC3)n2n1,Percent Effect,"30.3 µM, […]",27.64%
FC(F)(F)COc1cccc(-c2nc3c([nH]2)CCNC3)c1,Percent Effect,"30.3 µM, […]",27.16%
COc1ccccc1N1CC(NC(=O)Cn2cc(C(C)C)nn2)CC1=O (stereo not drawn),Percent Effect,"30.3 µM, […]",-4.218%
CC(=O)c1cccc(OCCCC(=O)N(C)Cc2cnn(C)c2)c1,Percent Effect,"30.3 µM, […]",-2.967%
COc1c(CNCc2ccccc2-n2ccnc2)c(C)nn1C,Percent Effect,"30.3 µM, […]",-14%
O=c1cc(N2CCc3ccccc3C2)cnn1CCC1CCOC1 (stereo not drawn),Percent Effect,"30.3 µM, […]",44.37%
Cc1ccc(Br)cc1NC(=O)NC1CCC2(C1)OCCO2 (stereo not drawn),Percent Effect,"30.3 µM, […]",23.67%
Cn1cc(-c2nnn3c2COC(CNC(=O)c2cccs2)C3)cn1 (stereo not drawn),Percent Effect,"30.3 µM, […]",37.28%
CCC(C)Oc1ccc(CNCCNC(C)=O)cc1Cl (stereo not drawn),Percent Effect,"30.3 µM, […]",40.54%
CC(C1CC1)N(C(=O)CNc1ccc(C#N)cc1)C1CC1 (stereo not drawn),Percent Effect,"30.3 µM, […]",26.89%
CNC(=O)c1ccnc(N2CCCC(COc3cccc(C)c3)C2)c1 (stereo not drawn),Percent Effect,"30.3 µM, […]",30.74%
Cc1noc(C)c1CN1CCC(NC(=O)OC(C)(C)C)CC1,Percent Effect,"30.3 µM, […]",3.614%
COc1ccc(F)cc1C(C(=O)O)N1CCCN(C2CCCC2)CC1 (stereo not drawn),Percent Effect,"30.3 µM, […]",27.32%
NC(=O)CN1CCC(OCc2ccc(Cl)c(Cl)c2)CC1,Percent Effect,"30.3 µM, […]",39.98%
CC(=O)Nc1ccc(C(=O)N(C)Cc2ccc(F)cc2F)s1,Percent Effect,"30.3 µM, […]",41.29%
Cn1ccnc1CN1CCC(F)(F)C2(CCN(c3cnccn3)C2)C1.O=C(O)C(F)(F)F (stereo not drawn),Percent Effect,"30.3 µM, […]",-10.04%
Cc1cc(OCCC(=O)NCc2ccc(F)cc2)nnc1C,Percent Effect,"30.3 µM, […]",-17.71%
CC(CNc1cncc(-n2cccn2)n1)N(C)c1ccccc1 (stereo not drawn),Percent Effect,"30 µM, 30.03 µM",31.44%
Cc1csc(N2CCN(Cc3cnc(C)s3)CC2C)n1 (stereo not drawn),Percent Effect,"30 µM, 30.03 µM",50.44%
CC(C)Cc1cc(CC2(NCc3ccccc3Cl)COC2)no1,Percent Effect,"30.3 µM, […]",8.785%
Cc1nnc([C@@]23CCO[C@@H]2CCN(S(=O)(=O)c2ccccc2)C3)o1,Percent Effect,"30.3 µM, […]",56.06%
COCC1c2c(cnn2C)CCN1C(=O)c1cccn1C.O=C(O)C(F)(F)F (stereo not drawn),Percent Effect,"30.3 µM, […]",51.46%
CC(C)N(C)C(=O)C1CSCN1S(=O)(=O)c1cc(Cl)ccc1Cl (stereo not drawn),Percent Effect,"30.3 µM, […]",6.679%
COc1cccc(CN2CCCC3(CCN(C(=O)N4CCCC4)C3)C2)c1.O=C(O)C(F)(F)F (stereo not drawn),Percent Effect,"30.3 µM, […]",1.476%
Cc1ccccc1C(=O)N1CC[C@H](O)[C@@H](N2CCOCC2)CC1,Percent Effect,"30.3 µM, […]",5.268%
CN(CC(=O)Nc1ccccc1C(=O)NC1CC1)Cc1ccccc1Cl,Percent Effect,"30.3 µM, […]",31.64%
CCCOc1ccccc1CCCNc1ncnc2oc(C)nc12,Percent Effect,"30.3 µM, […]",83.62%
COC(=O)CCCC(=O)N(C)CC1Cc2ccccc2CN1C (stereo not drawn),Percent Effect,"30.3 µM, […]",11.82%
O=C(c1ccc(O)c(Cl)c1)N1C[C@@H](CN2CCCCCC2)[C@@H](CO)C1,Percent Effect,"30.3 µM, […]",-29.45%
CO[C@H]1CN(C(=O)c2cccnc2)[C@@H]2CCCO[C@H]12.O=C(O)C(F)(F)F,Percent Effect,"30.3 µM, […]",4.595%
O=S(=O)(c1ccccc1)N1CCC2(CCCN2Cc2ccccc2Cl)C1 (stereo not drawn),Percent Effect,"30.3 µM, […]",52.23%
O=C1CC(c2cccnc2)c2c(c(C(=O)O)cn2-c2cccc(F)c2)N1 (stereo not drawn),Percent Effect,"30.3 µM, […]",52.29%
CCCOc1cccc(-c2nc3c([nH]2)CCNC3)c1,Percent Effect,"30.3 µM, […]",25.72%
Cn1cc(CN2CCC[C@]3(C[C@H](Oc4ncccc4F)CO3)C2)cn1.O=C(O)C(F)(F)F.O=C(O)C(F)(F)F,Percent Effect,"30.3 µM, […]",42.35%
N#Cc1cccc(C(=O)N2C[C@H]3CC[C@@H]2CN(C(=O)C2CCC2)C3)c1,Percent Effect,"30.3 µM, […]",15.5%
Cc1noc([C@@]23CCO[C@@H]2CCN(S(=O)(=O)c2cccnc2)C3)n1,Percent Effect,"30.3 µM, […]",57.7%
CC1c2ncc(COCC3CC3)n2CCN1C.O=C(O)C(F)(F)F (stereo not drawn),Percent Effect,"30.3 µM, […]",11.79%
CCCc1cc(C(=O)N2CCOC(c3nc(-c4cccs4)no3)C2)no1 (stereo not drawn),Percent Effect,"30 µM, 30.03 µM",23.21%
O=C(CC1CC1)NCc1cn2c(n1)CN(C(=O)C1CCOCC1)CC2,Percent Effect,"30.3 µM, […]",-40.34%
Cc1csc(NC(=O)c2cnc(C3CCCN3)cn2)n1.Cl (stereo not drawn),Percent Effect,"30.3 µM, […]",7.514%
CCC(C)NC(=O)Cc1c(C)nc2c(c1C)c(=O)[nH]n2C (stereo not drawn),Percent Effect,"30 µM, 30.03 µM",-5.579%
COc1cc(C(=O)N2CCCC(CNS(C)(=O)=O)C2)cc(OC)c1C (stereo not drawn),Percent Effect,"30 µM, 30.03 µM",16.86%
CN(C)CC1CN(Cc2ccc(F)cc2)Cc2nccn2C1.O=C(O)C(F)(F)F.O=C(O)C(F)(F)F (stereo not drawn),Percent Effect,"30.3 µM, […]",6.472%
N#Cc1ccc(CNC2CCN(CCc3ccncc3)CC2)cc1,Percent Effect,"30.3 µM, […]",19.38%
CSc1ccc(CNC2CCN(CCc3ccncc3)CC2)cc1,Percent Effect,"30.3 µM, […]",85.89%
Oc1cccc(CNC2CCN(CCc3ccncc3)CC2)c1,Percent Effect,"30.3 µM, […]",7.34%
c1cc(CCN2CCC(NCc3ccsc3)CC2)ccn1,Percent Effect,"30.3 µM, […]",31.06%
COC(=O)C(O)C1CCN(CCc2ccncc2)CC1 (stereo not drawn),Percent Effect,"30.3 µM, […]",9.422%
COc1ccc(CNC2CCN(CCc3ccncc3)CC2)cc1O,Percent Effect,"30 µM, 30.03 µM",9.899%
Cc1ccc(CNC2CCN(CCc3ccncc3)CC2)cc1C,Percent Effect,"30 µM, 30.03 µM",92.66%
CC(NC1CCN(CCc2ccncc2)CC1)c1cnn(C(C)C)c1 (stereo not drawn),Percent Effect,"30.3 µM, […]",6.548%
Cc1ccc(CNC2CCN(CCc3ccncc3)CC2)s1,Percent Effect,"30 µM, 30.03 µM",45.1%
CCCN1CCC(NCc2ccncc2)CC1,Percent Effect,"30.3 µM, […]",-7.602%
Cc1cccc(CNC2CCN(CCc3ccncc3)CC2)c1C,Percent Effect,"30.3 µM, […]",74.34%
Clc1cccc(CNC2CCN(CCc3ccncc3)CC2)c1,Percent Effect,"30.3 µM, […]",59.66%
CC1(c2ccccc2)CCC(=O)N(CCN2CCCOC2=O)C1 (stereo not drawn),Percent Effect,"30.3 µM, […]",-24.18%
CN(C)C(=O)CN1CCN(C(=O)c2cnn(-c3ccccc3Cl)c2)CC1,Percent Effect,30 µM,13.32%
CC(C)Cc1ccc(S(=O)(=O)Nc2ccc(=O)n(C)c2)cc1,Percent Effect,"30 µM, 30.03 µM",40.75%
CCOCCN1CCN(c2ccc(C#N)cn2)CC1CC (stereo not drawn),Percent Effect,"30.3 µM, […]",26.65%
COCCN1CCC(NCc2ccc(Cl)cc2)C1 (stereo not drawn),Percent Effect,30 µM,10.13%
Fc1ccc(CNC2CCN(CCc3ccncc3)CC2)cc1F,Percent Effect,"30.3 µM, […]",73.28%
CC(CNC1CCN(Cc2ccncc2)CC1)c1ccc(F)cc1F (stereo not drawn),Percent Effect,"30.3 µM, […]",10.91%
CC(OCc1ccccc1)C(=O)NC1CCN(CC(N)=O)CC1 (stereo not drawn),Percent Effect,"30.3 µM, […]",21.11%
CCS(=O)(=O)N1CCOC2(CCCN(c3cnccn3)C2)C1.O=C(O)C(F)(F)F (stereo not drawn),Percent Effect,"30.3 µM, […]",26.09%
C/N=C1/c2cc3cc(OC)ccc3n2CCN1Cc1ccccc1.Cl,Percent Effect,"30.3 µM, […]",64.09%
CC(=O)c1ccc(N2CCCC(CO)(Cc3ccccc3C)C2)nc1 (stereo not drawn),Percent Effect,"30.3 µM, […]",44.66%
CN1CC[C@@H]2[C@@H](CO[C@H]2CNC(=O)c2nccn2C)C1.O=C(O)C(F)(F)F,Percent Effect,"30.3 µM, […]",58.2%
O=C1CC(c2cccnc2)c2c(c(C(=O)O)cn2-c2ccccc2)N1 (stereo not drawn),Percent Effect,"30 µM, 30.03 µM",-20.51%
O=C1C(NCc2nnc3n2CCCC3)CCN1CC(F)(F)F (stereo not drawn),Percent Effect,"30 µM, 30.03 µM",-13.74%
